The text below walks through data of PubChem BioAssay (NCATS).

Each structure is given as a SMILES string. Records with an inconclusive call do not appear. A call without a number means that no potency is given here. Calls of active or inactive are those of the source. The call rests on the fitted dose curve; in most records, active means well fitted curve in the direction sought with a large enough effect; inconclusive means small, poorly fitted or top-dose-only effect, or another doubt; inactive means no such curve, though single readings can be large; an effect the other way counts as inactive or inconclusive.

Sequence of Single-stranded DNA cytosine deaminase (Homo sapiens) (Q9GZX7 whole entry, looked up): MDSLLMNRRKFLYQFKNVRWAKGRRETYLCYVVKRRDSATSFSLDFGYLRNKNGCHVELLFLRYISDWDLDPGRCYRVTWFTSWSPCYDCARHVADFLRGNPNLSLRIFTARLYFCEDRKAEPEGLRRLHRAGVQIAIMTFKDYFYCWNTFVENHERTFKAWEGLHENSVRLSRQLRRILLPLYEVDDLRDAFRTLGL
Sequence of Calcium and integrin-binding protein 1 (Homo sapiens) (Q99828 whole entry, looked up): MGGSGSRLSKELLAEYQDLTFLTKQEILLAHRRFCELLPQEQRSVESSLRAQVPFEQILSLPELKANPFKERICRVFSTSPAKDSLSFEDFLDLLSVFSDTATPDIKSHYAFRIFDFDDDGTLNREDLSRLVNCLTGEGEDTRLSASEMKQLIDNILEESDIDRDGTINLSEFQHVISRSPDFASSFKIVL

The first assay addresses Single-stranded DNA cytosine deaminase (Homo sapiens) (UniProt Q9GZX7). Nature of the assay: Validation qHTS assay for inhibitors of Activation Induced Cytidine Deaminase (AID): AID signal (AID 1347429). The following applies: Recombinant AID, FRET ssDNA deamination with UDG, fluorescence; series mostly up to 115 µM. The method, boiled down: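 Compounds (final up to 114 uM) preincubated with AID plus UDG; 250 nM DJC20/DJC23 substrate mix (4x stock) added, 4 hr at room temperature, then NaOH, 30 min. Read 1 fluorescence at 540 nm excitation, 590 nm emission.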
On the technique in general: Quantitative high-throughput screening tests each substance at several concentrations.
With `CCCCOc1cc(CC2CNC(=O)N2)ccc1OC` (stereo not drawn), the Potency entry was “inactive”.

In the case of `O=C(O)C1CCNCC1`, the Potency result is “inactive”.

In the case of `CC(=O)SC1CC2=CC(=O)CC[C@]2(C)C2CC[C@@]3(C)C(CC[C@@]34CCC(=O)O4)C12` (stereo partly drawn), the Potency result is “inactive”.

As for `N[C@H](C(=O)O)[C@H]1C[C@@H]1C(=O)O`, the Potency result was “inactive”.

As to `CN1CC(O)C(O)C(O)C1CO` (stereo not drawn), the Potency result was “inactive”.

Turning to `COc1ccc(-c2ccc(N)[n+](CCCC(=O)O)n2)cc1`, the Potency entry is “inactive”.

Regarding `C=CCN1CCc2c(cc(O)c(O)c2Br)[C@@H](c2ccccc2)C1`, the Potency result is “inactive”.

In the case of `CCOC(=O)C12CC1/C(=N/O)c1ccccc1O2` (stereo not drawn), the Potency result is “inactive”.

In the case of `C[N+](C)(C)CC=O`, the Potency result was “inactive”.

As to `O=C(O)C1=CCNCC1`, the Potency result is “inactive”.

Turning to `CC(N)=NCCCC[C@@H](N)C(=O)O`, the Potency entry was “inactive”.

Consider `OCC1NCC(O)C(O)C1O` (stereo not drawn), for which the Potency entry is “inactive”.

`COc1ccccc1N1CCN(CCCCN2C(=O)c3ccccc3C2=O)CC1`: the Potency result is “inactive”.

Turning to `CC[C@H](NC(=O)c1c(C)c(-c2ccccc2)nc2ccccc12)c1ccccc1`, the Potency entry is “inactive”.

On to `Cn1c(=O)[nH]c2ncn(C)c2c1=O`, for which the Potency entry was “inactive”.

As for `Cc1nc(N=Nc2ccc(C(=O)O)cc2)c(COP(=O)(O)O)c(C=O)c1O`, the Potency result was “inactive”.

Turning to `c1ccc(C(NCCNC(c2ccccc2)c2ccccc2)c2ccccc2)cc1`, the Potency result was “inactive”.

Test system in another assay: not listed separately
In words: Primary qHTS for inhibitors of La Crosse Virus (LACV) - induced cell death in SH-SY5Y cells (AID 1508616).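 Further: top concentration of the series differs between compounds; higher means more rescue of cells from virus-induced death.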 The following applies: SH-SY5Y LACV cytopathicity rescue, ATP luminescence, 6 d; series mostly up to 9.63 µM. An outline of the steps:
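Rescue of virus-induced death was read as ATPLite luminescence after 6 days at 37C, scaled between DMSO wells with LACV and without virus. Cells were SH-SY5Y, 6000/well, infected at 0.01 MOI after compound addition.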
For the compound `C=C1C[C@@]23CC[C@H]4[C@@](C)(CCC[C@@]4(C)C(=O)O)[C@@H]2CC[C@]1(O)C3`, the Potency entry was “inactive”.

As for `CC(C)C[C@H](NC(=O)C1OC1C(=O)O)C(=O)NCCCCN=C(N)N` (stereo partly drawn), the Potency entry is “inactive”.

Take `NC(N)=NC(N)=Nc1cccc(Cl)c1`: the Potency entry was “inactive”.

`COC(=O)C(C)(N)Cc1ccc(O)cc1` (stereo not drawn): the Potency entry is “inactive”.

For the compound `OC[C@H]1NC[C@@H](O)[C@@H]1O`, the Potency result was “inactive”.

As for `CCCCC[C@H](CC(=O)NO)C(=O)N[C@H](C(=O)N1CCC[C@H]1CO)C(C)C`, the Potency entry is “inactive”.

For the compound `Nc1ccc(N2C(=O)c3ccccc3C2=O)c(Cl)c1`, the Potency result is “inactive”.

Regarding `NOCC(=O)O`, the Potency result was “inactive”.

As to `C#CC(N)CCC(=O)O` (stereo not drawn), the Potency entry was “inactive”.

`NC1CONC1=O` (stereo not drawn): the Potency entry was “inactive”.

On to `CCSC(=N)N`, for which the Potency entry is “inactive”.

`NC1(C(=O)O)CCCCC1`: the Potency result was “inactive”.

Turning to `CC(N)(Cc1ccc(O)cc1)C(=O)O` (stereo not drawn), the Potency result is “inactive”.

For the compound `CCC1(O)CC2CN(CCc3c([nH]c4ccccc34)[C@@](C(=O)OC)(c3cc4c(cc3OC)N(C=O)C3[C@]45CCN4CC=C[C@@](CC)([C@@H](OC(C)=O)[C@]3(O)C(=O)OC)[C@H]45)C2)C1` (stereo partly drawn), the Potency entry was “inactive”.

Consider `Cn1c(=O)c2c(nc(/C=C/c3cccc(Cl)c3)n2C)n(C)c1=O`, for which the Potency result is “inactive”.

Turning to `CC(C)NC[C@H](O)COc1ccc(CC(N)=O)cc1`, the Potency result was “inactive”.

With `O=C(O)c1ccccc1Nc1ccccc1`, the Potency result was “inactive”.

As for `N[C@@H](Cc1c[nH]c2ccccc12)C(=O)O`, the Potency entry was “inactive”.

Turning to `COc1ccccc1N1CCN(CCN(C(=O)c2ccc(F)cc2)c2ccccn2)CC1`, the Potency entry is “inactive”.

For the compound `NC1(C(=O)O)CC1`, the Potency entry was “inactive”.

On to `O=C(O)CCC/C=C\C[C@@H]1[C@@H](/C=C/[C@H](O)C2Cc3ccccc3C2)[C@@H](F)C[C@@H]1O`, for which the Potency result was “inactive”.

In the case of `CCCCOc1cc(CC2CNC(=O)N2)ccc1OC` (stereo not drawn), the Potency result was “inactive”.

As for `O=C(O)C1CCNCC1`, the Potency entry is “inactive”.

Consider `CC(=O)SC1CC2=CC(=O)CC[C@]2(C)C2CC[C@@]3(C)C(CC[C@@]34CCC(=O)O4)C12` (stereo partly drawn), for which the Potency result is “inactive”.

With `N[C@H](C(=O)O)[C@H]1C[C@@H]1C(=O)O`, the Potency result is “inactive”.

As for `CN1CC(O)C(O)C(O)C1CO` (stereo not drawn), the Potency result was “inactive”.

For the compound `COc1ccc(-c2ccc(N)[n+](CCCC(=O)O)n2)cc1`, the Potency result is “inactive”.

In the case of `C=CCN1CCc2c(cc(O)c(O)c2Br)[C@@H](c2ccccc2)C1`, the Potency result is “inactive”.

For `CCOC(=O)C12CC1/C(=N/O)c1ccccc1O2` (stereo not drawn), the Potency entry was “inactive”.

On to `C[N+](C)(C)CC=O`, for which the Potency result is “inactive”.

On to `O=C(O)C1=CCNCC1`, for which the Potency entry was “inactive”.

Turning to `CC(N)=NCCCC[C@@H](N)C(=O)O`, the Potency result was “inactive”.

For `OCC1NCC(O)C(O)C1O` (stereo not drawn), the Potency entry is “inactive”.

In the case of `COc1ccccc1N1CCN(CCCCN2C(=O)c3ccccc3C2=O)CC1`, the Potency entry was “inactive”.

For `CC[C@H](NC(=O)c1c(C)c(-c2ccccc2)nc2ccccc12)c1ccccc1`, the Potency entry is “inactive”.

For `Cn1c(=O)[nH]c2ncn(C)c2c1=O`, the Potency result is “inactive”.

With `Cc1nc(N=Nc2ccc(C(=O)O)cc2)c(COP(=O)(O)O)c(C=O)c1O`, the Potency entry is “inactive”.

Turning to `c1ccc(C(NCCNC(c2ccccc2)c2ccccc2)c2ccccc2)cc1`, the Potency entry is “inactive”.

The target of the next assay is Calcium and integrin-binding protein 1 (Homo sapiens) (UniProt Q99828). In words: Validation qHTS for Identification of Calcium Integrin Binding protein 1 (CIB1) Competitor (AID 1508618). The following applies: CIB1-GST / FITC-alphaIIb peptide fluorescence polarization; series mostly up to 114 µM. An outline of the steps:
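Displacement of FITC-alphaIIb peptide (100 nM) from CIB1-GST (1 uM) is monitored by polarization in quantitative HTS format; buffer carries 5 mM CaCl2 and 125 mM NaCl at pH 7.4, incubations are at room temperature.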
As to `C=C1C[C@@]23CC[C@H]4[C@@](C)(CCC[C@@]4(C)C(=O)O)[C@@H]2CC[C@]1(O)C3`, the Potency entry is “inactive”.

`CC(C)C[C@H](NC(=O)C1OC1C(=O)O)C(=O)NCCCCN=C(N)N` (stereo partly drawn): the Potency result is “inactive”.

`NC(N)=NC(N)=Nc1cccc(Cl)c1`: the Potency result was “inactive”.

Turning to `COC(=O)C(C)(N)Cc1ccc(O)cc1` (stereo not drawn), the Potency entry is “inactive”.

Turning to `OC[C@H]1NC[C@@H](O)[C@@H]1O`, the Potency result is “inactive”.

Turning to `CCCCC[C@H](CC(=O)NO)C(=O)N[C@H](C(=O)N1CCC[C@H]1CO)C(C)C`, the Potency result is “inactive”.

Turning to `Nc1ccc(N2C(=O)c3ccccc3C2=O)c(Cl)c1`, the Potency result is “inactive”.

On to `NOCC(=O)O`, for which the Potency result was “inactive”.

`C#CC(N)CCC(=O)O` (stereo not drawn): the Potency entry was “inactive”.

For the compound `NC1CONC1=O` (stereo not drawn), the Potency result was “inactive”.

For `CCSC(=N)N`, the Potency entry is “inactive”.

Take `NC1(C(=O)O)CCCCC1`: the Potency result was “inactive”.

For the compound `CC(N)(Cc1ccc(O)cc1)C(=O)O` (stereo not drawn), the Potency entry was “inactive”.

As to `CCC1(O)CC2CN(CCc3c([nH]c4ccccc34)[C@@](C(=O)OC)(c3cc4c(cc3OC)N(C=O)C3[C@]45CCN4CC=C[C@@](CC)([C@@H](OC(C)=O)[C@]3(O)C(=O)OC)[C@H]45)C2)C1` (stereo partly drawn), the Potency entry was “inactive”.

Regarding `Cn1c(=O)c2c(nc(/C=C/c3cccc(Cl)c3)n2C)n(C)c1=O`, the Potency entry is “inactive”.

`CC(C)NC[C@H](O)COc1ccc(CC(N)=O)cc1`: the Potency result was “inactive”.

`O=C(O)c1ccccc1Nc1ccccc1`: the Potency result is “inactive”.

On to `N[C@@H](Cc1c[nH]c2ccccc12)C(=O)O`, for which the Potency entry was “inactive”.

On to `COc1ccccc1N1CCN(CCN(C(=O)c2ccc(F)cc2)c2ccccn2)CC1`, for which the Potency result is “inactive”.

With `NC1(C(=O)O)CC1`, the Potency entry is “inactive”.

With `O=C(O)CCC/C=C\C[C@@H]1[C@@H](/C=C/[C@H](O)C2Cc3ccccc3C2)[C@@H](F)C[C@@H]1O`, the Potency entry was “inactive”.

For the compound `CCCCOc1cc(CC2CNC(=O)N2)ccc1OC` (stereo not drawn), the Potency entry is “inactive”.

Consider `O=C(O)C1CCNCC1`, for which the Potency result is “inactive”.

On to `CC(=O)SC1CC2=CC(=O)CC[C@]2(C)C2CC[C@@]3(C)C(CC[C@@]34CCC(=O)O4)C12` (stereo partly drawn), for which the Potency result is “inactive”.

With `N[C@H](C(=O)O)[C@H]1C[C@@H]1C(=O)O`, the Potency result was “inactive”.

As for `CN1CC(O)C(O)C(O)C1CO` (stereo not drawn), the Potency entry was “inactive”.

Regarding `COc1ccc(-c2ccc(N)[n+](CCCC(=O)O)n2)cc1`, the Potency result was “inactive”.

Regarding `C=CCN1CCc2c(cc(O)c(O)c2Br)[C@@H](c2ccccc2)C1`, the Potency result is “inactive”.

With `CCOC(=O)C12CC1/C(=N/O)c1ccccc1O2` (stereo not drawn), the Potency result was “inactive”.

For the compound `C[N+](C)(C)CC=O`, the Potency entry was “inactive”.

For `O=C(O)C1=CCNCC1`, the Potency result is “inactive”.

`CC(N)=NCCCC[C@@H](N)C(=O)O`: the Potency entry is “inactive”.

For the compound `OCC1NCC(O)C(O)C1O` (stereo not drawn), the Potency result is “inactive”.

On to `COc1ccccc1N1CCN(CCCCN2C(=O)c3ccccc3C2=O)CC1`, for which the Potency result was “inactive”.

Turning to `CC[C@H](NC(=O)c1c(C)c(-c2ccccc2)nc2ccccc12)c1ccccc1`, the Potency result is “inactive”.

In the case of `Cn1c(=O)[nH]c2ncn(C)c2c1=O`, the Potency entry was “inactive”.

Regarding `Cc1nc(N=Nc2ccc(C(=O)O)cc2)c(COP(=O)(O)O)c(C=O)c1O`, the Potency entry was “inactive”.

Regarding `c1ccc(C(NCCNC(c2ccccc2)c2ccccc2)c2ccccc2)cc1`, the Potency result was “inactive”.
